Screening results (PubChem BioAssay)
In the library only some 8.1% were active in any assay of this set; here they are far more common.
ELG1 DNA repair: inhibitors of ELG1-dependent DNA repair in HEK293T cells | 330,000 compounds, 2.3% hits | HEK293T ELG1-luciferase reporter, luminescence, 16 h; DNA damage induced by 5-fluorouridine | AID 504467 | Potency, µM (titrated, usually from 46.1 µM), for inactives: at the highest dose activity change, negative = inhibition, most hits filed as inhibitors; further: on the % scale 0 is the no-effect control and ±100 the full control effect; nearly all actives have a fitted effect of over 55% in size
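Quantitative HTS, concentration-response format. 2,000 cells/well co-treated with 5-fluorouridine and compound, 16 hr in 5% CO2 at 37 °C; ONE-Glo luminescence read after 30 min.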
MCF10A rerep: inducers of DNA re-replication in MCF 10A breast cells. Potency, µM (series often up to 46.1 µM), for inactives: at the highest dose activity, positive = re-replication, usual class: activators. 350,000 compounds, 2.9% hits. AID 624296. MCF 10A DNA re-replication, Hoechst nuclear intensity, 48 h; further: % of control where 0% means no effect; nearly all actives have a fitted effect of over 50% in size
KB-V1 cytotox: kills drug-selected multidrug resistant KB-V1 cells; Potency, µM (highest dose often 46.1 µM), usual class: cytotoxic; 400,000 compounds, 3.4% hits; KB-V1 MDR cells viability, CellTiter-Glo, 72 h; further: on the % scale 0 is the no-effect control and ±100 the full control effect; nearly all actives have a fitted effect of over 60% in size
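Luminescent ATP read-out (CellTiter-Glo, 10 min) measures survival of drug-selected KB-V1 MDR cells after 72 h, 37 degrees C compound exposure. Medium: phenol-red-free DMEM, 10% FBS. Values from fitted concentration-response curves.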
KB-3-1 cytotox: kills parental KB-3-1 adenocarcinoma cells; AID 1347075; 400,000 compounds, 1.4% hits; KB-3-1 viability, CellTiter-Glo ATP luminescence, 72 h; Potency, µM (top dose mostly 46.1 µM), most hits filed as cytotoxic; further: on the % scale 0 is the no-effect control and ±100 the full control effect; nearly all actives have a fitted effect of over 60% in size
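Screening of KB-3-1 cells (DMEM, 10% FBS, phenol-red free) ran from lowest to highest compound concentration; after 72 h at 37 °C viability was read luminescently and curves fitted.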
SW480 rerep: induces DNA re-replication in SW480 colon adenocarcinoma cells; Potency, µM (top dose mostly 46.1 µM), inactives show top-dose re-replication activation, usual class: activators; 340,000 compounds, 1.8% hits; SW480 DNA re-replication, Hoechst DNA content imaging, 48 h; further: % of control where 0% means no effect; nearly all actives have a fitted effect of over 55% in size
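Hoechst fluorescence of nuclei (405 nm excitation, 500-530 nm emission) measured by plate-scanning imager after 48 hr compound exposure at 37 C; re-replication scored as increased number of nuclei with elevated intensity.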
The depositor's hits bear a star; i = inactive; ? = inconclusive; . = no result given; ! = a repeat was not active; [ ] = dose if it differs, or a comment. The call rests on the fitted dose curve; in most records, active means well fitted curve in the direction sought with a large enough effect; inconclusive means small, poorly fitted or top-dose-only effect, or another doubt; inactive means no such curve, though single readings can be large; an effect the other way counts as inactive or inconclusive. Potency means the concentration at half of the fitted maximal effect.

SMILES	ELG1 DNA repair	MCF10A rerep	KB-V1 cytotox	KB-3-1 cytotox	SW480 rerep
C/C(N)=C(/C#N)C(=O)CSc1nc2ccccc2c(=O)n1-c1ccccc1C	-16%	23%	i	i	15%
CC(=O)c1sc(Nc2ccccn2)nc1C	?	17%	?	15µM*	-1%
CC(=O)C1=C(O)C(=O)N(Cc2cccnc2)C1c1ccc(C)cc1 (stereo not given)	-5%	.	.	.	.
Nc1nc2ncc(C(=O)c3cc(Cl)cc(Cl)c3O)cc2s1	-14%	2%	i	i	13%
N#C/C(C(=O)NCc1ccccc1)=C1/N=C(NC(=O)c2ccco2)c2ccccc21	1%	9%	i	i	3%
CCCNC(=S)Nc1ccc(Br)cc1	?	14%	i	i	-2%
COc1ccc2sc(N(CCCN(C)C)C(=O)c3ccc(S(=O)(=O)N4CCCC4)cc3)nc2c1	10%	-2%	i	i	1%
Cc1cccc(N=Cc2cc3c(cc2[N+](=O)[O-])OCO3)c1	-4%	16%	i	i	9%
COc1ccc(OC)c(S(=O)(=O)NCC(=O)O)c1	1%	-17%	i	i	-2%
O=C1c2ccccc2N[C@@H]2C=CC[C@@H]2N1O	1%	-3%	i	i	26µM*
COc1ccc(-c2cc(C(F)(F)F)nc(SCC(=O)NCCc3ccccc3)n2)cc1OC	.	.	i	i	.
O=C(NCCc1ccccc1F)C1CCCN(c2nc3ccccc3s2)C1 (stereo not given)	?	19%	i	i	20%
COC(=O)COc1ccc(Cl)cc1C1Nc2ccccc2C(=O)N1c1ccc(OC)cc1 (stereo not given)	?	4%	i	i	7%
CCN(CC)C(=O)C1=C(C)Nc2nc3ccccc3n2C1c1ccc(Cl)cc1 (stereo not given)	.	.	i	i	.
COc1cc(CN(C(=S)NCC(=O)NC2CCCC2)C2CCCC2)cc(OC)c1OC	?	-6%	13µM*	i	?
CC(C)n1ncc2c(C(=O)Nc3cccc(C#N)c3)cc(C3CC3)nc21	?	23µM*	i	?	-20%
Cc1ccc(S(=O)(=O)N2CCN(C(=O)Cc3ccsc3)CC2)c(C)c1	-3%	13%	?	i	-2%
Cc1ccc(Nc2cc(C(=O)NCCc3ccccc3)c3ccccc3n2)c(C)c1	.	.	i	i	.
C[C@H](NC(=O)OC(C)(C)C)[C@@H](O)c1ccco1	.	.	i	i	.
COc1ccc(C2=NCC(CSc3nccc(=O)[nH]3)S2)cc1 (stereo not given)	?	-8%	i	i	-4%[9.22 µM]
COc1ccc(-c2n[nH]c(C(F)(F)F)c2-c2cc3ccccc3o2)c(O)c1	-15%	-2%	18µM*	i	9%
Cc1ccc(C(=O)COC(=O)CNC(=O)c2cccs2)cc1C	3%	1%	i	i	-6%
O=C(NCc1ccc(F)cc1)c1cc(C2CCCCN2C(=O)c2ccc3c(c2)CCO3)on1 (stereo not given)	.	.	?	21µM*	.
CCN(C(=O)CSc1nc2nc(C)cc(C)n2n1)c1cccc(C)c1	-1%	-9%	23µM*	i	4%
CCc1cc(C(=O)Nc2cc(S(=O)(=O)N3CCCCC3)ccc2N2CCN(C)CC2)sc1C	.	.	i	23µM*	.
SMILES	ELG1 DNA repair	MCF10A rerep	KB-V1 cytotox	KB-3-1 cytotox	SW480 rerep
COc1ccc(C(NC(C)=O)c2cc(Cl)c3cccnc3c2O)cc1OC (stereo not given)	?	?	i	?	1.6µM*
Cc1cccc(N2CCN(C(=S)c3ccc4c(c3)OCO4)CC2)c1	.	1.3µM*	i	10µM*	6.5µM*
CCCN(CCC)CC(O)Cn1cc(/C=C/C(=O)c2ccc(Br)cc2)c2ccccc21 (stereo not given)	.	.	i	i	.
CC(C)CN1CCC(=O)N([C@H](CSc2ccccc2)Cc2ccccc2)CC1	-12%	?	13µM*!	?	?
CCCOP(=O)(OCCC)c1c([N+](=O)[O-])cc(C(F)(F)F)cc1[N+](=O)[O-]	0%	?	?	?	18µM*
O=C(CSc1nc(Nc2ccccc2)nc(N2CCOCC2)n1)N1CCCC1	?	?	?	i	?
COC(=O)c1ccccc1-c1ccc(/C=N/Nc2nc(N3CCCC3)nc(N3CCCC3)n2)o1	?	?	?	i	?
Cc1ccc(C(=O)CCC(=O)Nc2ccc(Cl)c(S(=O)(=O)Nc3cccc(Cl)c3)c2)cc1	-11%	5%	16µM*	i	-5%
CC1=NN(c2nc(-c3ccc(C)cc3)cs2)C(=O)C1N=Nc1cccc(O)c1 (stereo not given)	-15%	-7%	i	i	5%
COc1cccc(N2CCN(C(=O)c3ccc(CS(=O)Cc4ccc(Cl)cc4)o3)CC2)c1 (stereo not given)	21µM*	7%	16µM*	i	-2%
Cc1ccc(N2CCN(/N=C/c3ccncc3)CC2)cc1	18µM*	11%	i	i	10%
O=[N+]([O-])c1ccc(Sc2nccn2Cc2ccccc2)c([N+](=O)[O-])c1	-7%	21µM*	?	i	?
